In PubChem BioAssay (NCATS):
Values joined by “and” are separate entries in the source; they are usually repeats but may differ in a detail not shown here. Equal entries are not always repeated. Results filed as inconclusive are left out. A structure can be active in one record and inactive in another. Active and inactive are the calls of the source. The call rests on the fitted dose curve; in most records, active means well fitted curve in the direction sought with a large enough effect; inconclusive means small, poorly fitted or top-dose-only effect, or another doubt; inactive means no such curve, though single readings can be large; an effect the other way counts as inactive or inconclusive.

Key:
[1] = Viability qHTS for spleen associated tyrosine kinase inhibitor (SYKi) naive MV4-11 cells (AID 1963823); further: nearly all actives have a fitted effect of over 40% in size; further: potency means the concentration at half of the fitted maximal effect
In short: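 CellTiter-Glo luminescence, 10 min room-temperature incubation, gave viability. Cells: naive MV4-11 (500/well), treated 72 hr at 37 C, 5% CO2.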

[2] = Viability qHTS for spleen associated tyrosine kinase inhibitor (SYKi) drug resistant MV4-11 cells (AID 1963824); further: nearly all actives have a fitted effect of over 35% in size; further: potency means the concentration at half of the fitted maximal effect
In short: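 SYK-inhibitor-resistant MV4-11 AML cells were seeded at 500 per well onto compound and cultured 72 hours (37 °C, 5% CO2). CellTiter-Glo was then added, and after 10 min at room temperature, luminescence gave viability.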

[3] = Quantitative highthroughput screen to assess conditional lethalithy of NOMO1 cells grown in RPMI1640 with untreated serum (RPMI+s) (AID 1963876); further: nearly all actives have a fitted effect of over 35% in size; further: potency means the concentration at half of the fitted maximal effect;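 on Viability: 100% = DMSO wells and 0% = empty wells without cells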
In short: (§1)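 Each medium arm—HPLM with 10% dialyzed FBS, or RPMI1640 with 5 mM glucose and 10% untreated or dialyzed FBS—was screened against an 11-point, 3-fold compound titration for 48 h at 37 °C, with CellTiter-Glo luminescence as endpoint.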

[4] = Quantitative highthroughput screen to assess conditional lethalithy of NOMO1 cells grown in RPMI1640 with dialyzed fetal bovine serum (RPMI+ds) (AID 1963877); further: nearly all actives have a fitted effect of over 30% in size; further: potency means the concentration at half of the fitted maximal effect;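 on Viability: series mostly up to about 46 µM; 100% = DMSO control wells and 0% = empty wells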
In short: as §1

[5] = Quantitative highthroughput screen to assess conditional lethalithy of P12 Ichikawa cells grown in RPMI1640 with untreated serum (RPMI+s) (AID 1963881); details: Potency: viability; further: nearly all actives have a fitted effect of over 35% in size; further: potency means the concentration at half of the fitted maximal effect;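 on Viability: series mostly up to about 46 µM; 100% = DMSO wells and 0% = empty wells without cells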
In short: as §1

[6] = Quantitative highthroughput screen to assess conditional lethalithy of SEM cells grown in Human Plasma-Like Medium with dialyzed fetal bovine serum (HPLM+ds) (AID 1963882); further: nearly all actives have a fitted effect of over 35% in size; further: potency means the concentration at half of the fitted maximal effect; on Viability: series mostly up to about 46 µM
In short: as §1

[7] = Quantitative highthroughput screen to assess conditional lethalithy of SEM cells grown in RPMI1640 with unreated serum (RPMI+s) (AID 1963883); further: nearly all actives have a fitted effect of over 35% in size; further: potency means the concentration at half of the fitted maximal effect;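 on Viability: 100% = DMSO wells and 0% = empty wells without cells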
In short: as §1

[8] = Cellular viability qHTS for adrenocortical cancer (ACC) cell line SW-13 (AID 1963989); details: SW-13 ACC cells viability, CellTiter-Glo, 48 h; activity (max response): stronger effect = lower value; further: nearly all actives have a fitted effect of over 65% in size; further: potency means the concentration at half of the fitted maximal effect;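 on activity (max response): cells grown in serum-free medium with ITS supplement; on the % scale 0 is the no-effect control and ±100 the full control effect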
In short: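 Luminescent ATP read-out (CellTiter-Glo, 20 min at room temperature) measured metabolically competent SW-13 cells after 48 h compound treatment. Final concentrations spanned up to 46 uM; bortezomib served as positive control.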

[9] = Cellular viability qHTS for adrenocortical cancer (ACC) cell line NCI-H295R (AID 1963990); further: nearly all actives have a fitted effect of over 60% in size; further: potency means the concentration at half of the fitted maximal effect
In short: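 IC50 and maximal efficacy derive from four-parameter logistic modelling of titration curves, with reads scaled between DMSO-only wells (0%) and doxorubicin hydrochloride (100% inhibition). Compounds spanned up to 46 uM over 48 h.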

[10] = Quantitative highthroughput screen to assess conditional lethalithy of NOMO1 cells grown in Human Plasma-Like Medium with dialyzed fetal bovine serum (HPLM+ds) (AID 1963878)
In short: as §1

[11] = Quantitative highthroughput screen to assess conditional lethalithy of SEM cells grown in RPMI1640 with dialyzed fetal bovine serum (RPMI+ds) (AID 1963884)
In short: as §1

[12] = Quantitative highthroughput screen to assess conditional lethalithy of P12 Ichikawa cells grown in Human Plasma-Like Medium with dialyzed fetal bovine serum (HPLM+ds) (AID 1963879); details: Potency: viability; further: nearly all actives have a fitted effect of over 35% in size; further: potency means the concentration at half of the fitted maximal effect; on Viability: series mostly up to about 46 µM
In short: as §1

[13] = Quantitative highthroughput screen to assess conditional lethalithy of P12 Ichikawa cells grown in RPMI1640 with dialyzed fetal bovine serum (RPMI+ds) (AID 1963880); details: Potency: P12-Ichikawa viability
In short: as §1

CN[C@@H]1Cc2cccc3[nH]c(=O)n(c23)C1
Potency [1]: inactive
Potency [2]: inactive
Potency [3]: inactive
Potency [4]: inactive
Potency [5]: inactive
Potency [6]: inactive
Potency [7]: inactive
activity (max response) [8]: -9.99% (inactive)
Potency [9]: inactive

CCCCCCC1C(=O)O[C@H](C)[C@H](NC(=O)c2cccc(NC=O)c2O)C(=O)O[C@@H](C)[C@@H]1OC(=O)CC(C)C (stereo not given in full)
Potency [1]: 0.517 µM (active)
Potency [2]: 0.291 µM (active)

Cc1c(Cl)c(OCC(=O)N2CCN(C)CC2)nc2sc(C(=O)NC3CC3)c(N)c12
Potency [1]: inactive
Potency [2]: inactive

COC1=C[C@@H]2[C@@H]3Cc4ccc(OC)c(O)c4[C@]2(CCN3C)CC1=O
Potency [1]: inactive
Potency [2]: 18.6 µM (active)
Potency [3]: inactive
Potency [4]: inactive
Potency [10]: inactive
Potency [6]: inactive
Potency [7]: inactive
Potency [11]: inactive
activity (max response) [8]: -18.4% (inactive)
Potency [9]: inactive

CC[C@@]1(O)C(=O)OCc2c1cc1n(c2=O)Cc2cc3c(OC)cccc3nc2-1
Potency [1]: 0.0143 µM (active)
Potency [2]: 0.0114 µM (active)

CCN1C[C@]2(COC(=O)c3ccccc3N3C(=O)C[C@H](C)C3=O)CC[C@H](OC)[C@@]34[C@@H]5C[C@H]6[C@H](OC)[C@@H]5[C@](O)(C[C@@H]6OC)[C@](O)([C@@H](OC)[C@H]23)[C@@H]14
Potency [1]: inactive
Potency [2]: inactive

COC[C@H]1OC(=O)c2coc3c2[C@@]1(C)C1=C(C3=O)[C@@H]2CC[C@H](O)[C@@]2(C)C[C@@H]1OC(C)=O
Potency [1]: 11.6 µM (active)
Potency [2]: 14.6 µM (active)
Potency [3]: inactive
Potency [4]: inactive

CO[C@@H]1[C@H](O)[C@@H](O[C@@H]2C[C@H]3CC[C@@H]4C(CC[C@]5(C)[C@@H](C6=CC(=O)OC6)CC[C@]45O)[C@@]3(C)[C@H](O)C2)O[C@H](C)[C@@H]1O (stereo not given in full)
Potency [1]: 0.0632 µM (active)
Potency [2]: 0.0282 µM (active)

Cc1c(Cl)cccc1S(=O)(=O)Nc1nc(CC(=O)N2CCN(C)CC2)cs1
Potency [1]: inactive
Potency [2]: inactive

Fc1cc(F)c2c(c1)[C@H]1C=CC[C@H]1C(c1cccnc1)N2 (stereo not given in full)
Potency [1]: 2.91 µM (active)
Potency [2]: 3.66 µM (active)

C[N@@+]1(CC2CC2)CC[C@]23c4c5ccc(O)c4O[C@H]2C(=O)CC[C@@]3(O)[C@H]1C5
Potency [1]: inactive
Potency [2]: inactive

C[C@@]1(CO)[C@H](O)CC[C@@]2(C)[C@H]1CC[C@H]1C[C@@H]3C[C@@]12CC[C@]3(O)CO
Potency [1]: 1.01 µM (active)
Potency [2]: 1.01 µM (active)

O=C1Nc2ccc3ncsc3c2/C1=C/c1cnc[nH]1
Potency [1]: 0.082 µM (active)
Potency [2]: 0.164 µM (active)

C[C@H](CCC(=O)O)C[C@H](C)C[C@H](C)C(=O)/C=C(\O)[C@H](C)C[C@H](C)C/C=C/[C@@H](C)[C@@H](O)[C@@H](C)[C@@H](O)C[C@@H]1CC[C@@](C)([C@H]2CC[C@@](C)([C@@H](C)O)O2)O1
Potency [1]: 2.52 µM (active)
Potency [2]: 2.82 µM (active)

COCC(C(=O)OC1CC2CCC(C1)N2C)c1ccccc1 (stereo not given)
Potency [1]: inactive
Potency [2]: inactive

COc1ccc(C(=O)c2c(C)n(CCN3CCOCC3)c3cc(I)ccc23)cc1
Potency [1]: 13.2 µM (active)
Potency [2]: 10.5 µM (active)
Potency [3]: 935 nM (active)
Potency [12]: 4.18 µM (active)
Potency [13]: 8.33 µM (active)
Potency [5]: 4.18 µM (active)
Potency [8]: 31.6 µM (active)
Potency [9]: 20 µM (active)

Cc1c(C(=O)Nc2cccc(C(F)(F)F)c2)cc(-c2ccccc2)n1CCCN1CCOCC1
Potency [1]: 14.6 µM (active)
Potency [2]: 16.6 µM (active)
Potency [3]: inactive
Potency [12]: inactive

C[C@H]1CCC/C=C/C2C[C@H](O)C[C@H]2[C@H](O)/C=C/C(=O)O1 (stereo not given in full)
Potency [1]: 184 nM (active) and 148 nM (active)
Potency [2]: 92 nM (active) and 118 nM (active)
Potency [8]: 0.282 µM (active)

Cc1nnc2n1-c1sc(CCC(=O)N3CCOCC3)cc1C(c1ccccc1Cl)=NC2
Potency [1]: inactive
Potency [2]: inactive
activity (max response) [8]: 5.36% (inactive)

O=P1(NCCCl)OCCCN1CCCl (stereo not given)
Potency [1]: inactive
Potency [2]: inactive
Potency [3]: inactive
Potency [5]: inactive
Potency [6]: 18.7 µM (active)
Potency [7]: 14.8 µM (active)
activity (max response) [8]: 17.4% (inactive) and 1.23% (inactive)
Potency [9]: inactive

CCN1CCCC1CNC(=O)C(O)(c1ccccc1)c1ccccc1 (stereo not given)
Potency [1]: inactive
Potency [2]: inactive
activity (max response) [8]: -3.88% (inactive)

CC(C)c1cccc(C(C)C)c1O
Potency [1]: inactive
Potency [2]: inactive
Potency [10]: inactive
Potency [5]: inactive
Potency [6]: inactive
Potency [7]: inactive
activity (max response) [8]: 18.8% (inactive) and -6.92% (inactive)
Potency [9]: inactive and 23.1 µM (active)

COc1cc(N)c(Cl)cc1C(=O)NC1CN2CCC1CC2 (stereo not given)
Potency [1]: inactive
Potency [2]: inactive
activity (max response) [8]: -1.3% (inactive)

COC[C@H]1OC(=O)c2coc3c2[C@@]1(C)C1=C(C3=O)[C@@H]2CC[C@H](O)[C@@]2(C)C[C@H]1OC(C)=O
Potency [1]: 1.66 µM (active)
Potency [2]: 1.66 µM (active)
activity (max response) [8]: -16.1% (inactive)

Cc1sc2c(c1C)C(c1ccc(Cl)cc1)=N[C@@H](CC(=O)OC(C)(C)C)c1nnc(C)n1-2
Potency [1]: 0.105 µM (active)
Potency [2]: 0.118 µM (active)
Potency [4]: 372 nM (active)
Potency [12]: 1.66 µM (active)
Potency [9]: 3.98 µM (active)
